Test results taken from ChEMBL document CHEMBL1961873, “Compounds: GSK PKIS; Assays: Nanosyn kinase panel” (2012).

How the values were obtained:
[1] = biological target: Tyrosine-protein kinase receptor UFO (Homo sapiens) (UniProt P30530); details: at 1 µM
[2] = biological target: Tyrosine-protein kinase Blk (Homo sapiens) (UniProt P51451); details: at 0.1 µM
[3] = biological target: Tyrosine-protein kinase Blk (Homo sapiens) (UniProt P51451); details: at 1 µM
[4] = biological target: T1, Cytoplasmic tyrosine-protein kinase BMX (Homo sapiens) (UniProt P51813); details: at 0.1 µM
T1 sequence (whole entry): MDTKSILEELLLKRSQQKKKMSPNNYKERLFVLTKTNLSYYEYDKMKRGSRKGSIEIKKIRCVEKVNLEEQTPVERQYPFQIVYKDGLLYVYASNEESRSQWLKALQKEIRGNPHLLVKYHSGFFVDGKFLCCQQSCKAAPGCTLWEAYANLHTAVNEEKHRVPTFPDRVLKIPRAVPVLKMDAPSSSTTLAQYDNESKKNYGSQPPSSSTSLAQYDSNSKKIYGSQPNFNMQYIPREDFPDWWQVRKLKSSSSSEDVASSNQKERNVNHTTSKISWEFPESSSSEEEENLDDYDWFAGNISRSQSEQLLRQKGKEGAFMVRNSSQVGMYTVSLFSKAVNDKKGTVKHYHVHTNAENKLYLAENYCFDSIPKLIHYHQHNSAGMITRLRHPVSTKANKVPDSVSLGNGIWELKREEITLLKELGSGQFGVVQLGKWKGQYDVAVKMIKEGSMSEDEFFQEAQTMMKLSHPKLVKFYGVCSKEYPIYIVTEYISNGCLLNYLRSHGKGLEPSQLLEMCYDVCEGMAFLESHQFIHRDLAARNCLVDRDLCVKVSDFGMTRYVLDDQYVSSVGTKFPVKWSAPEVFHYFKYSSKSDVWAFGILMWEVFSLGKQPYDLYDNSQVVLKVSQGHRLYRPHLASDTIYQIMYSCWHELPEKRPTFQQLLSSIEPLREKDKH

[5] = biological target: T1, Cytoplasmic tyrosine-protein kinase BMX (Homo sapiens); details: at 1 µM
[6] = biological target: Protein-tyrosine kinase 6 (Homo sapiens) (UniProt Q13882); details: at 0.1 µM
[7] = biological target: Protein-tyrosine kinase 6 (Homo sapiens) (UniProt Q13882); details: at 1 µM
[8] = biological target: Tyrosine-protein kinase BTK (Homo sapiens) (UniProt Q06187); details: at 0.1 µM
[9] = biological target: Tyrosine-protein kinase BTK (Homo sapiens) (UniProt Q06187); details: at 1 µM
[10] = biological target: Tyrosine-protein kinase CSK (Homo sapiens) (UniProt P41240); details: at 0.1 µM
[11] = biological target: Tyrosine-protein kinase CSK (Homo sapiens) (UniProt P41240); details: at 1 µM
[12] = biological target: T2, Discoidin domain-containing receptor 2 (Homo sapiens) (UniProt Q16832); details: at 0.1 µM
T2 sequence (whole entry): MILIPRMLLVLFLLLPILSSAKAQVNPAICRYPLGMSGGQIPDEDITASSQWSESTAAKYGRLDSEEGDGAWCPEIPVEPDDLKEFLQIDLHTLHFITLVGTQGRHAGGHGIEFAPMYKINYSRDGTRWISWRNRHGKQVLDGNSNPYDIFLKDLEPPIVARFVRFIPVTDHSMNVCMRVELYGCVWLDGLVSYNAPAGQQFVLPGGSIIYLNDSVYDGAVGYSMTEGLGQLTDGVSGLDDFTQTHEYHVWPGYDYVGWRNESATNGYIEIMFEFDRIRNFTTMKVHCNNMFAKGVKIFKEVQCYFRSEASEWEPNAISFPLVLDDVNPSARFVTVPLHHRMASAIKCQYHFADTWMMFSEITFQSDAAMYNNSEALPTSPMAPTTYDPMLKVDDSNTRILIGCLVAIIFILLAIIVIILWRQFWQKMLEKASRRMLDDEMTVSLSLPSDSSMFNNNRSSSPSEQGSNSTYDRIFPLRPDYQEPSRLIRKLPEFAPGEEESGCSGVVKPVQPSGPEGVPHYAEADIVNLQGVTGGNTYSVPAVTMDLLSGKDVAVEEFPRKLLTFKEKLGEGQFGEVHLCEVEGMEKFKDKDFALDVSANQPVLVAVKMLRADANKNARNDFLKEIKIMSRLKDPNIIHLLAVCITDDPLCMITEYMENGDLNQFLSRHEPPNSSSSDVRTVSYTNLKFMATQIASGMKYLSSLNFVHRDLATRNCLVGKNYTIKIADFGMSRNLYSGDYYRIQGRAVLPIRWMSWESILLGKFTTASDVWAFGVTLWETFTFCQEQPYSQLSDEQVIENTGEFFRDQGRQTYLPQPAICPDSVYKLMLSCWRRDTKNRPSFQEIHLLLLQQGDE

[13] = biological target: T2, Discoidin domain-containing receptor 2 (Homo sapiens); details: at 1 µM
[14] = biological target: Epidermal growth factor receptor (Homo sapiens) (UniProt P00533); details: at 0.1 µM
[15] = biological target: Epidermal growth factor receptor (Homo sapiens) (UniProt P00533); details: at 1 µM
[16] = tested on: Epidermal growth factor receptor (Homo sapiens), P00533 [L858R]; details: at 0.1 µM
[17] = tested on: Epidermal growth factor receptor (Homo sapiens), P00533 [L858R]; details: at 1 µM
[18] = tested on: Epidermal growth factor receptor (Homo sapiens), P00533 [L861Q]; details: at 0.1 µM
[19] = tested on: Epidermal growth factor receptor (Homo sapiens), P00533 [L861Q]; details: at 1 µM
[20] = tested on: Epidermal growth factor receptor (Homo sapiens), P00533 [T790M]; details: at 0.1 µM

Epidermal growth factor receptor (Homo sapiens), P00533 [L858R], sequence (P00533 whole entry L858R): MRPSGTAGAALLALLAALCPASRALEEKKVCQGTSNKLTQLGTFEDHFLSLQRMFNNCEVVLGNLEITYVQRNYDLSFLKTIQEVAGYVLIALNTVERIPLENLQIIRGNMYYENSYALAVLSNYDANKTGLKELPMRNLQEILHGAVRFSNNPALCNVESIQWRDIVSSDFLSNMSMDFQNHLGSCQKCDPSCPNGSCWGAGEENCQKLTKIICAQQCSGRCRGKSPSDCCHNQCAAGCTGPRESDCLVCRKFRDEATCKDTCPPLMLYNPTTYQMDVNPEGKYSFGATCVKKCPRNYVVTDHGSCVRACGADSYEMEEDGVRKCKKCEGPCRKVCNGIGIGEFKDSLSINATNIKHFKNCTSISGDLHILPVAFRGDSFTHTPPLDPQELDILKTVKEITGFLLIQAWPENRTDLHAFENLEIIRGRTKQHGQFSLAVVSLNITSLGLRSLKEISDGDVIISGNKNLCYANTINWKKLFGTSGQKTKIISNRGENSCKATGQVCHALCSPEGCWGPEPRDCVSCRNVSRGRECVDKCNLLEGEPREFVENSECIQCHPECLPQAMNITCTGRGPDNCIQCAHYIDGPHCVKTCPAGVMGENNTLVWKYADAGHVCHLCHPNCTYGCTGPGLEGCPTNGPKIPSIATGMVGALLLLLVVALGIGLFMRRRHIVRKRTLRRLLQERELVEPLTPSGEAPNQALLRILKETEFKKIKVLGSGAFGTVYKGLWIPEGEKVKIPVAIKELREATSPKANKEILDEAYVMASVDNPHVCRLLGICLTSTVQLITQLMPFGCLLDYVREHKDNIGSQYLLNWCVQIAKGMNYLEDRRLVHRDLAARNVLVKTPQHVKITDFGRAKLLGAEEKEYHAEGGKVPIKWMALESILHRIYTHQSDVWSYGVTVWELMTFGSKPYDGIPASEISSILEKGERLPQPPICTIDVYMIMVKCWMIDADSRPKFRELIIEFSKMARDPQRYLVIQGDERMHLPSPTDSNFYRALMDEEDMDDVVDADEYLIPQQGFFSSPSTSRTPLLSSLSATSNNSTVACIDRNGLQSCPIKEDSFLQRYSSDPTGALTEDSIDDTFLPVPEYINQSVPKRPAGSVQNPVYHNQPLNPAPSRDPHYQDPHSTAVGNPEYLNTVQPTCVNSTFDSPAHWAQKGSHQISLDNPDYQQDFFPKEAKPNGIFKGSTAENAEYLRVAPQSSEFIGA
Tyrosine-protein kinase receptor UFO (Homo sapiens), sequence (P30530 whole entry): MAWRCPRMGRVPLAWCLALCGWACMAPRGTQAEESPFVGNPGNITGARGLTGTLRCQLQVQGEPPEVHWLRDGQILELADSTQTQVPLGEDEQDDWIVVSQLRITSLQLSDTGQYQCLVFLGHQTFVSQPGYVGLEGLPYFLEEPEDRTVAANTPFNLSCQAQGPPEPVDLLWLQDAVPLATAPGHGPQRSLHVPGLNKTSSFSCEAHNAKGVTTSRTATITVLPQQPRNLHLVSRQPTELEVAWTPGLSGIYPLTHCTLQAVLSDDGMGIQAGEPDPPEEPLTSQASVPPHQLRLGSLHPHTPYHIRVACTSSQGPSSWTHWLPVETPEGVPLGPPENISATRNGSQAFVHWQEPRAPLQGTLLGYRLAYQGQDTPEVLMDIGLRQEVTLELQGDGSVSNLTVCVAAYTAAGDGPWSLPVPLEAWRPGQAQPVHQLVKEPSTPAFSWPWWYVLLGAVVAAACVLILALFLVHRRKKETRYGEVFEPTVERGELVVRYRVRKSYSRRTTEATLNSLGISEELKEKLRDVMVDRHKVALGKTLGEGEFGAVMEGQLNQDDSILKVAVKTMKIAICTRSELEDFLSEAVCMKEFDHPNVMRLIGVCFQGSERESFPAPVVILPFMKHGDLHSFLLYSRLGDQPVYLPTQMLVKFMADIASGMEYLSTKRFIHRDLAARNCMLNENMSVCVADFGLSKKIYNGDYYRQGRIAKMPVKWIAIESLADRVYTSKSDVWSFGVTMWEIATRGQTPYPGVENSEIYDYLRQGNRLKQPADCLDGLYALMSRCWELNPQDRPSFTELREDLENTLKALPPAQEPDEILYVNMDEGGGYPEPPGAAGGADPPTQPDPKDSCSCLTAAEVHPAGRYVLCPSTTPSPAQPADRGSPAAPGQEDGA
Protein-tyrosine kinase 6 (Homo sapiens), sequence (Q13882 whole entry, looked up): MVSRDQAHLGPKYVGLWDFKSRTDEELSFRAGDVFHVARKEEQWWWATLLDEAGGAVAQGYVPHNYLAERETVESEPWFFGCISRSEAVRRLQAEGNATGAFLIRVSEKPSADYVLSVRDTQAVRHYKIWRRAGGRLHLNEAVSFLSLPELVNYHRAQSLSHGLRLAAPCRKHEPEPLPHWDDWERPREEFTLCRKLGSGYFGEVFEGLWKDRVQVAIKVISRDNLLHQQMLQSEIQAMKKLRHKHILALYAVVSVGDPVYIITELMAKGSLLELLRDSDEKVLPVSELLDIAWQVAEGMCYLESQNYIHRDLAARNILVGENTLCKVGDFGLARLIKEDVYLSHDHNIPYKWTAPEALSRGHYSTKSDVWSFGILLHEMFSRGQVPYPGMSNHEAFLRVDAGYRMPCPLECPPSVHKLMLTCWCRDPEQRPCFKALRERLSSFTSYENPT
Epidermal growth factor receptor (Homo sapiens), sequence (P00533 whole entry): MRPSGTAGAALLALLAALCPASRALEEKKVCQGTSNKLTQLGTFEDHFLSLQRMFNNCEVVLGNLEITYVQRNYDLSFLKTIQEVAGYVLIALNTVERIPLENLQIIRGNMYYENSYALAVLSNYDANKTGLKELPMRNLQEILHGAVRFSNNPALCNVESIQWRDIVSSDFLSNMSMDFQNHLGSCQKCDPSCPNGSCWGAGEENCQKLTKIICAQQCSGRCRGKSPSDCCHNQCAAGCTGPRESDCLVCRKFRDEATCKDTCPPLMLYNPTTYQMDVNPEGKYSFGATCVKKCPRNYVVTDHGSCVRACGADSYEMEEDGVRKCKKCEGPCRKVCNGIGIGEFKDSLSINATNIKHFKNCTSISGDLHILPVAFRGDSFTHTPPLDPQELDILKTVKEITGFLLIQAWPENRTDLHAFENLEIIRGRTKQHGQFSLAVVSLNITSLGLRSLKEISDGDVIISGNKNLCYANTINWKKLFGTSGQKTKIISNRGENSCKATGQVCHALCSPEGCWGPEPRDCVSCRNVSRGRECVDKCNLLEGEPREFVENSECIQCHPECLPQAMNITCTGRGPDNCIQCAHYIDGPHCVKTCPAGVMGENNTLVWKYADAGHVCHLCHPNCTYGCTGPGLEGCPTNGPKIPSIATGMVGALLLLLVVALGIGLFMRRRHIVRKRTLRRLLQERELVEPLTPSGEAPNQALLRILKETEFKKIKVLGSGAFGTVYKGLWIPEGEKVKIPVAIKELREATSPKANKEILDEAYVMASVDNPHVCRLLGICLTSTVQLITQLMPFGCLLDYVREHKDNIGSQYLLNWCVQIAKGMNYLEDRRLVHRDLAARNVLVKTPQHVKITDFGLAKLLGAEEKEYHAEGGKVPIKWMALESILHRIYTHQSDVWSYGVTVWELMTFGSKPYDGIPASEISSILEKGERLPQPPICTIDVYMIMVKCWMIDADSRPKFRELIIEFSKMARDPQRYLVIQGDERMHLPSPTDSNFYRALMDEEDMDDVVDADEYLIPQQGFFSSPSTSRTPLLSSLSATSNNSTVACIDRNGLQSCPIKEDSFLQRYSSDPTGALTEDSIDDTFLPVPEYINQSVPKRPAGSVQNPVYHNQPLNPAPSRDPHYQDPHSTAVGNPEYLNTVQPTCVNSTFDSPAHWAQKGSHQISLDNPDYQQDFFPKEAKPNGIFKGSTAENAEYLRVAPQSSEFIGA
Tyrosine-protein kinase Blk (Homo sapiens), sequence (P51451 2-505 limits assumed): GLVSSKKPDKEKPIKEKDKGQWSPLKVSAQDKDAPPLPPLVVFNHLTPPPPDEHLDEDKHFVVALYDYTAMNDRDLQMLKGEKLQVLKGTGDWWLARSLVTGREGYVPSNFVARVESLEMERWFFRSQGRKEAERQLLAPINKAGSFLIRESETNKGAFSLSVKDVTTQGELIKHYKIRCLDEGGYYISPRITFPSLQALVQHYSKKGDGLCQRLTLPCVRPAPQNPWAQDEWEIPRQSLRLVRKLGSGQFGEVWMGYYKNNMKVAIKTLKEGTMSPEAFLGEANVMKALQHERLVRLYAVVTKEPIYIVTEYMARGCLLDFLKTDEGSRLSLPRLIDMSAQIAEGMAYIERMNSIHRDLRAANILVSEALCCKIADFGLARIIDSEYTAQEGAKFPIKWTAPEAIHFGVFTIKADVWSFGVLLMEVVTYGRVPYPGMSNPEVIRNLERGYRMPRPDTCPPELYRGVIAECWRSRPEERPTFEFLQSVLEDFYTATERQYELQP
Tyrosine-protein kinase BTK (Homo sapiens), sequence (Q06187 whole entry): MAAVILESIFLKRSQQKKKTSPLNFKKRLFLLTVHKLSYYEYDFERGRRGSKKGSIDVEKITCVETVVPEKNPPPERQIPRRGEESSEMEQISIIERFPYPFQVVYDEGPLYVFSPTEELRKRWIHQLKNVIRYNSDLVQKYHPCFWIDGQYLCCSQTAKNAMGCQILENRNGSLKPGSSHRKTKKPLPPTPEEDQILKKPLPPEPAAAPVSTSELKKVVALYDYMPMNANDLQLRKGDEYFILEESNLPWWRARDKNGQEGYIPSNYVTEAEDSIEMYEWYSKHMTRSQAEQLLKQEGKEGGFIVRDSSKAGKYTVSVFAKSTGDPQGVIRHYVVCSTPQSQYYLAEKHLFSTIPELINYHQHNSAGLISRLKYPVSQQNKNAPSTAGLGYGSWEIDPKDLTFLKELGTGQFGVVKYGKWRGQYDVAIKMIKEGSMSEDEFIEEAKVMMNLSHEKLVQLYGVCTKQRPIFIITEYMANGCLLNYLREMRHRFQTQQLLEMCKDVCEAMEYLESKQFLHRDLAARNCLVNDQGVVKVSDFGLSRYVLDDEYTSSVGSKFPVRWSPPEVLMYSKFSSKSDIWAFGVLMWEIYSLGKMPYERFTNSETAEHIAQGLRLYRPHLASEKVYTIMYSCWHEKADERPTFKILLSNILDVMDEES

| SMILES | inhibition [1] | inhibition [2] | inhibition [3] | inhibition [4] | inhibition [5] | inhibition [6] | inhibition [7] | inhibition [8] | inhibition [9] | inhibition [10] | inhibition [11] | inhibition [12] | inhibition [13] | inhibition [14] | inhibition [15] | inhibition [16] | inhibition [17] | inhibition [18] | inhibition [19] | inhibition [20] |
| --- | --- | --- | --- | --- | --- | --- | --- | --- | --- | --- | --- | --- | --- | --- | --- | --- | --- | --- | --- | --- |
| N#Cc1c(NC(=O)c2ccccc2F)sc2c1CCCC2 | 2.38% | -0.71% | 0.42% | -1.17% | -1.62% | 0.56% | -1.93% | 0.32% | -0.23% | -1.65% | -5.02% | -1.61% | -1.14% | 2.1% | 4% | 1.21% | 3.66% | -0.67% | -1.19% | -2.41% |
| COC(=O)c1cncc(/C=C/c2c(C)cc(O)cc2C)c1 | -5.3% | 3.73% | 13.6% | 4.1% | 29.6% | 11.4% | 50.2% | 1.9% | 2.92% | 4.04% | 24.8% | 1.69% | 10.3% | 0.29% | 3.19% | 2.6% | 11.5% | 3.47% | 7.07% | 2.64% |
| CS(=O)(=O)Nc1cccc(-c2ccc3c(NC(=O)C4CC4)n[nH]c3c2)c1 | 1.68% | 0.09% | 4.51% | 4.15% | 1.52% | -1.65% | -2.5% | 0.45% | 1.66% | -2.14% | -2.39% | 0.9% | 0.99% | 0.81% | 0.31% | -0.89% | -1.93% | 1.44% | -2.52% | -1.89% |
